IMPase cell inh – qHTS Assay for Identifying the Cell-Membrane Permeable IMPase Inhibitors; CHO-M1 cells, IP1 accumulation, HTRF TR-FRET ratio; inhibition (IP1 accumulation), % at 46.1 µM; 120,000 tested, under 10 active; active = well fitted curve in the direction sought with a large enough effect in the signal ratio, not every such curve was filed as active; inconclusive = small, poorly fitted or top-dose-only effect, or a change in a side signal; inactive = no such curve, though single readings can be large or run the other way; the % refers to the signal ratio;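 also: cells stimulated with carbachol in lithium chloride buffer; plate controls were DMSO basal wells for no effect and reference inhibitor wells for full effect; higher means more IMPase inhibition seen as more IP1 and lower FRET ratio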
Target sequence (P97697 whole entry, looked up): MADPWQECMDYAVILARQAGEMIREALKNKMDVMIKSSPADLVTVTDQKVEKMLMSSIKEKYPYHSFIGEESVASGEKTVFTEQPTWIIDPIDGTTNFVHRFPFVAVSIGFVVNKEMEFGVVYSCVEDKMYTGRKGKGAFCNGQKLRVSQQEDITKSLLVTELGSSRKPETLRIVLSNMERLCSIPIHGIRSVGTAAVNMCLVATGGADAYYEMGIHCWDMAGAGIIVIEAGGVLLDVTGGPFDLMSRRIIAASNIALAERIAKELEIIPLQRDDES
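Elevated IP1 in lysates lowers TR-FRET signal (665/620 ratio and 620 channel reported). Cells were CHO-M1, given carbachol (50 uM as added) plus 50mM LiCl, pH 7.4, 30 min, 37C; compounds titrated up to 46 uM; AC50 by Hill equation.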
HPGD block – qHTS Assay for Inhibitors of HPGD (15-Hydroxyprostaglandin Dehydrogenase); Potency, µM, inactives show top-dose activity change, negative = inhibition, hits mostly inhibitors; 15-hydroxyprostaglandin dehydrogenase [NAD(+)] (Homo sapiens), P15428; actives 4.3% (n = 150,000); purified HPGD, NADH fluorescence kinetic, PGE2 substrate; active = well fitted inhibition curve with a large enough effect, not every such curve was filed as active; inconclusive = small, poorly fitted or top-dose-only effect, or another doubt; inactive = no such curve, though single readings can be large or run the other way; also: potency is read from the fitted curve at half-maximal effect; % is scaled to controls: 0 for no effect and ±100 for the full control effect
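NADH formation kinetics: reaction with 30 uM PGE2 and 1 mM NAD+ (final), 20 nM enzyme, Tris-HCl pH 8 with Tween 20, after 15 min compound preincubation at room temperature. Fluorescence change, last versus first of five reads.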
HttQ103 aggreg – qHTS Multiplex Assay to Identify Dual Action Probes in a Cell Model of Huntington: Aggregate Formation (GFP). PC12 HttQ103-GFP aggregates, Acumen cytometry, 40 h. Potency, µM (titrated, usually from 46.1 µM), inactives show top-dose activity change, negative = inhibition, most hits filed as inhibitors. actives 1.1% (n = 220,000). AID 1688, 2009; also: potency is read from the fitted curve at half-maximal effect; % is scaled to controls: 0 for no effect and ±100 for the full control effect; nearly all actives have a fitted effect of over 60% in size
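Inducible Q103 Huntingtin exon 1–GFP PC12 line, 1500 cells/well in phenol red free DMEM with 5% equine and 5% calf serum. Tebufenozide 100 nM induced expression; compounds titrated; aggregates quantified by cytometry.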
ALDH1A1 inh – qHTS Assay for Inhibitors of Aldehyde Dehydrogenase 1 (ALDH1A1). Aldehyde dehydrogenase 1A1 (Homo sapiens), P00352. Purified ALDH1A1, NADH fluorescence, propionaldehyde substrate. Potency, µM (top dose mostly 75.3 µM), for inactives: at the top dose activity, negative = inhibition, actives largely listed as inhibitors. actives 7.3% (n = 220,000); active = well fitted inhibition curve with a large enough effect, not every such curve was filed as active; inconclusive = small, poorly fitted or top-dose-only effect, or another doubt; inactive = no such curve, though single readings can be large or run the other way;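 also: potency is read from the fitted curve at half-maximal effect; plate controls were no enzyme wells and a reference inhibitor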
Target sequence (P00352 whole entry, looked up): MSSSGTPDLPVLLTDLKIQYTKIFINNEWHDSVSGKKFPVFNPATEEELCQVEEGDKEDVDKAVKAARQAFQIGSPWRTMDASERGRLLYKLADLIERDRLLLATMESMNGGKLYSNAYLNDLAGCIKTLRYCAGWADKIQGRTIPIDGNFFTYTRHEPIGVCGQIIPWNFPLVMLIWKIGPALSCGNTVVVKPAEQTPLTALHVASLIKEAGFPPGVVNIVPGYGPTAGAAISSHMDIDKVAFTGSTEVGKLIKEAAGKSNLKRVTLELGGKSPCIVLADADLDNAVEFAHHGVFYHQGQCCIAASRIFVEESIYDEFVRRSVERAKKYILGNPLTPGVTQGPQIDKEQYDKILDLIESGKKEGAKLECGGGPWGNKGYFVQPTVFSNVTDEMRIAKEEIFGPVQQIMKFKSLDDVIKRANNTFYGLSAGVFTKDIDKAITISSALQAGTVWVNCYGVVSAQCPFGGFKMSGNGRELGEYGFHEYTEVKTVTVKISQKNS
IMPase Li cell – qHTS Assay for Identifying the Cell-Membrane Permeable IMPase Inhibitors: Potentiation with Lithium | CHO-M1 cells, IP1 TR-FRET (IP-One), carbachol + lithium | Potency, µM (titrated, usually from 59.4 µM), for the others: at the top dose activity, negative = IMPase inhibition, usual class: inhibitors | actives 0.35% (n = 210,000) | AID 1457, 2008;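 also: IP1 builds up when IMPase is blocked and the TR-FRET signal falls; potency is read from the fitted curve at half-maximal effect; plate controls were basal vehicle for no effect and high inhibitor control for full effect; nearly all actives have a fitted effect of over 50% in size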
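Readout is a homogeneous TR-FRET IP1 immunoassay (Ex 320, Em 665 and 620), where raised cytosolic IP1 lowers signal. Cells were CHO-M1 treated 30 min at 37C with test compounds plus a little lithium; AC50 values came from Hill-equation fitting.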
HTT cytoprotect – qHTS Multiplex Assay to Identify Dual Action Probes in a Cell Model of Huntington: Cytoprotection (ATP); Potency, µM (titrated, usually from 56.4 µM), inactives show cytoprotection (ATP increase), most hits filed as activators; actives 0.14% (n = 230,000); PC12 HTT-Q103 induced, cytoprotection, ATP luminescence, 40 h; also: potency is read from the fitted curve at half-maximal effect; % of control where 0% means no effect; nearly all actives have a fitted effect of over 45% in size
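Cells were plated at 1500 per well in phenol red-free DMEM with 5% equine and 5% calf serum. Tebufenozide (100 nM final) and compounds were added, then ATPlite reagent, and luminescence was read.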
* hit, by the source's call; ? = inconclusive; · = no result shown; ! = not active in a repeat; [ ] = remark or other dose. The list is not random: actives were taken first. Their share in the collection is about 9.4%. Unless noted, calls follow the shape of the dose curve; as a rule, active = well fitted curve in the direction sought with a large enough effect; inconclusive = small, poorly fitted or top-dose-only effect, or another doubt; inactive = no such curve, though single readings can be large; an effect the other way counts as inactive or inconclusive.

SMILES | IMPase cell inh | HPGD block | HttQ103 aggreg | ALDH1A1 inh | IMPase Li cell | HTT cytoprotect
Cc1ccc(NC(=O)c2sc3ccccc3c2Cl)cc1 | 3 | · | · | · | · | ·
CSCc1nnc(NC(=O)c2ccc(S(=O)(=O)N(CC(C)C)CC(C)C)cc2)o1 | 5 | -10% | 10µM* | 1% | 16%[38.3 µM] | -60%
COc1cccc(-c2ccc3ncnc(NCc4cnc(C)cn4)c3c2)c1 | · | · | · | 18% | 29% | -95%
COC(=O)C1=NNC2C(=O)N(c3ccc(C)cc3)C(=O)C12 (centres undefined) | · | · | -8% | 2% | -11% | 8%[10 µM]
O=C(O)/C=C/C(=O)NCCNc1ncc(C(F)(F)F)cc1Cl | · | · | 10%[9.22 µM] | 28µM* | 10% | -44%[1.9 µM]
COc1cccc(-c2cncnc2NCCc2c[nH]c3ccc(OC)cc23)c1 | · | · | · | ? | 34% | 3.2µM*
O=C(Cc1cccs1)N1CCC(c2nc3c(nnn3Cc3ccccc3Cl)c(=O)[nH]2)CC1 | -2 | 16µM* | 5% | ? | 11%[38.3 µM] | 13%
Cc1ccc(S(=O)(=O)NCCc2ccc(S(N)(=O)=O)cc2)cc1 | 3 | -7% | 0% | 25µM* | 0%[38.3 µM] | 41%
Cc1cccc(C(CC(=O)N2CCCC2)c2ccccc2)c1O (centres undefined) | -3 | 11µM* | -18% | -1% | -15%[38.3 µM] | 12%
CCOC(=O)c1c(C)nc2c(c1-c1cc(OC)ccc1OC)C(=O)c1ccccc1-2 | -10 | -25% | 7% | -10% | 16% | 19%[10 µM]
Cc1ccc(/C=C/C2=C[C@]3(C)C[C@]2(C)[C@H](c2ccc(C)cc2)CC3=O)cc1 | · | -5% | · | ? | 9% | 9%
NC(=O)c1ccc(N=C2C(=O)Nc3ccc([N+](=O)[O-])cc32)cc1 | · | · | · | 13µM* | 13% | ·
Cc1ccc(NC(=O)NC2=NN(c3ccccc3)C(=O)/C2=C2/CCCN2C)cc1 | · | · | 11% | 7.1µM* | 43% | 5%
N#Cc1ccc(CS(=O)(=O)c2nc3ccccc3s2)cc1 | · | -3% | · | ? | 10% | ?
COc1cccc(NC(=O)Nc2cccs2)c1 | -3 | -21% | ? | ? | -4% | -5%[10 µM]
CCOC(=O)C1=C(C)NC(=O)NC1c1cc2c(cc1Br)OCO2 (centres undefined) | -14 | -12% | 4% | 8% | -6% | -28%[10 µM]
Cn1nnnc1SCC1=C(C(=O)O)N2C(=O)C(NC(=O)C3CC3c3ccccc3)C2SC1 (centres undefined) | · | · | 2% | 10µM* | -2% | -6%
COc1ccccc1/C=N/NC(=O)c1cccc(NC(=O)c2ccccc2Cl)c1 | · | · | 18% | 20µM* | 7% | -31%
COc1ccccc1-c1nnc(SCC(=O)Nc2ccc(S(N)(=O)=O)cc2)n1N | · | · | -6%[9.22 µM] | · | · | 1%[10 µM]
CCN(CC)CCNc1nc(-c2ccc(OC)cc2)c(-c2ccc(OC)cc2)s1 | · | · | -6%[9.22 µM] | -13% | · | -9%[10 µM]
COC(=O)C[C@H]1c2ccccc2C2=C(C[C@@H](C)[C@H]3C(=O)NC(=O)[C@@H]23)N1C(=O)OC | · | -13% | · | -2%[13.5 µM] | 3% | -5%[10 µM]
CCNc1nc(SC(C)C(=O)OC)nc(N2CCOCC2)n1 (centres undefined) | 12 | -10% | 21% | 19µM* | 13%[38.3 µM] | 11%
O=C(O)C1C2C=CC(C2)C1C(=O)NCc1ccco1 (centres undefined) | · | · | 8% | 0% | 3% | -24%
Cc1cc(OCC(=O)N2CCCC2)ccc1Cl | -4 | -25% | -5% | -7% | 1%[38.3 µM] | -9%[10 µM]
O=c1c(-c2ccc(Cl)cc2)nc2cnc(N3CCNCC3)nc2n1CCc1ccccc1 | · | · | · | ? | 7% | -100%
SMILES | IMPase cell inh | HPGD block | HttQ103 aggreg | ALDH1A1 inh | IMPase Li cell | HTT cytoprotect
CC(=O)c1cc(NC(=O)c2ccccc2)c(=O)oc1C | · | · | ? | 20µM* | 9% | -47%
O=C(C1CCN(S(=O)(=O)c2ccc(Br)s2)CC1)N1CCN(c2cccc(C(F)(F)F)c2)CC1 | -2 | · | · | · | · | ·
Cc1ccc2oc(-c3cc(NC(=O)CC(C)C)ccc3Cl)nc2c1 | -1 | · | · | · | · | ·
COC(=O)N1CCC2(CCCN(C(=O)Nc3ccc(OC)cc3)C2)CC1 | · | 1% | · | 3% | -6% | 16%
CS(=O)(=O)Nc1ccc(C2=NN(C(=O)c3ccco3)C(c3ccccc3)C2)cc1 (centres undefined) | · | -12% | 3% | 16µM* | -6% | 2%[10 µM]
COC(=O)C1=C(C(=O)OC)[C@@H]2N(C)c3ccc(OC)cc3[C@@]23C[C@@H](C(=O)OC)N(S(=O)(=O)c2ccc(C(F)(F)F)cc2)C3=N1 | · | 4% | · | 9%[13.5 µM] | 1% | 13%[10 µM]
O=C(Nc1ccc(Cl)c(Cl)c1)N1CCSC1c1ccco1 (centres undefined) | 7 | 22µM* | ? | 5µM* | 27%[38.3 µM] | -42%
Oc1ccc(O)cc1 | 6 | 7.9µM* | -13% | -14% | -8% | 32µM*!
CC[C@H](C)[C@@H](NC(=O)O[C@H]1C(=O)c2cc(OC)ccc2O[C@@H]1c1ccc(OC)c(Br)c1)C(=O)OC | · | ? | · | ? | 18% | ?
CN(C)c1ccnc(Oc2ccccc2)c1C#N | 5 | ? | 1% | ? | ? | -2%
CC1(C)CC(=O)c2cc3c(nc2C1)CC(C)(C)CC3=O | ? | · | ? | 7.1µM* | · | -1%[10 µM]
CCc1ccc2c(c1)C(=O)C(=O)N2CC(=O)Nc1ccc(NC(=O)c2ccccn2)cc1 | · | · | 14%[9.22 µM] | 0.22µM* | 1% | 1%[10 µM]
COC(=O)CNC(=O)C1(C)C=CC2(CCCCC2)N1C(=O)OC (centres undefined) | · | -18% | · | 3% | -11% | 14%
Cc1cccc(OCCC(=O)N(C)CC(=O)Nc2cccc3ccccc23)c1 | -1 | -4% | -11% | -14% | 0% | 12%[10 µM]
CCOC(=O)c1ccccc1Nc1cc(C)nc2nc(C)nn12 | -5 | 2.2µM* | -5% | 5% | 2% | -10%[10 µM]
COc1ccc(N2CCN(C(=O)c3ccc(C(C)(C)C)cc3)CC2)cc1 | 5 | -21% | ? | 8.9µM* | 33%[38.3 µM] | -5%
CCOC(=O)c1c(NC(=O)C2CCCO2)sc(C(N)=O)c1C (centres undefined) | · | -10% | -4% | ? | 0% | -34%[10 µM]
O=C(/C=C(\O)c1ccccc1)c1ccccc1O | · | 20µM* | · | 2% | 5% | -23%
Cc1cc(C)cc(-c2nnc(SCC(=O)c3ccc4c(c3)OCCO4)o2)c1 | 2[0.369 µM] | -5% | -5% | -2% | ? | 4%[10 µM]
CCn1c(-c2ccc(S(=O)(=O)N3CCOCC3)cc2)csc1=Nc1ccc(C)c(Cl)c1 | -12 | · | · | · | · | ·
